Measurements: PubChem BioAssay (NCI)
Compounds without any hit were thinned out: in the full panel of roughly 83,000, 20% have a hit.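 In brief: 96-well plates, 48 h treatment, single concentration, percent growth endpoint.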 The source made the active and inactive calls. Rule for the calls: active = growth percent below 10; inactive = the rest.

Columns and labels:
Experiment in all cases: NCI-60 one-dose screen, 48 h (100 = growth as untreated, 0 = no growth, -100 = all killed)
Conditions in all cases: 10 µM
[1] = system: RPMI-8226 leukemia
[2] = system: OVCAR-8 ovarian
[3] = system: OVCAR-5 ovarian
[4] = system: SK-OV-3 ovarian
[5] = system: IGROV1 ovarian
[6] = system: OVCAR-3 ovarian
[7] = system: HS 578T breast
[8] = system: NCI/ADR-RES ovarian
[9] = system: T-47D breast
[10] = system: BT-549 breast
[11] = system: MDA-MB-435 melanoma
[12] = system: SW-620 colon
[13] = system: MCF7 breast
[14] = system: HCT-116 colon
[15] = system: HCC-2998 colon
[16] = system: KM12 colon
[17] = system: OVCAR-4 ovarian

Measured: growth

O=[P@@]1(c2ccccc2)O[C@H](COCc2ccccc2)[C@@H](OCc2ccccc2)[C@H](OCc2ccccc2)[C@H]1O
inactive: [1] 89.6% | [2] 45% | [3] 99.3% | [4] 38.7% | [5] 78.3% | [6] 59.5% | [8] 73.4% | [9] 72.8% | [10] 56.9% | [11] 95.6% | [12] 104% | [13] 51% | [14] 69.8% | [15] 103% | [16] 98.1%
active: [7] -10.7%

CCOC(=O)CCC(NC(=O)c1ccc(N)cc1)C(=O)OCC (centres undefined)
inactive: [2] 105% | [3] 89.6% | [17] 95.7% | [4] 109% | [5] 105% | [6] 106% | [7] 113% | [8] 102% | [9] 101% | [10] 44.8% | [11] 117% | [12] 107% | [13] 103% | [14] 106% | [15] 105% | [16] 106%

COc1ccc(N2C(=O)C3c4[nH]c5ccc(OCc6ccccc6)cc5c4C4CCC(C(C)C)CC4C3C2=O)cc1 (centres undefined)
inactive: [1] 86.9% | [3] 84.4% | [17] 47.7% | [4] 116% | [5] 59.6% | [6] 109% | [7] 92.7% | [8] 109% | [9] 104% | [10] 104% | [11] 104% | [12] 87.9% | [13] 95.2% | [15] 116% | [16] 105%

Cc1cc(C)c(NC(=O)c2sc3nc4c(cc3c2N)C(=O)CCC4)c(C)c1
active: [8] -8.04% | [11] -34.4%
inactive: [1] 31.8% | [2] 45.6% | [4] 10.4% | [5] 35.4% | [6] 13.2% | [7] 17.7% | [9] 40.6% | [10] 56.7% | [12] 15.6% | [13] 16.8% | [14] 23.1% | [15] 30.9% | [16] 27.3%

CN(CCc1ccccn1)c1ccccc1
inactive: [2] 102% | [3] 94% | [17] 98.5% | [4] 112% | [5] 103% | [6] 131% | [7] 107% | [8] 105% | [9] 97.4% | [10] 104% | [11] 120% | [12] 111% | [13] 95.9% | [14] 101% | [15] 103% | [16] 104%

CN(C)CCN1C(=O)c2cccc3cc(N)cc(c23)C1=O
inactive: [3] 47.2% | [4] 36.9% | [6] 56.2% | [7] 57.6% | [8] 32.3% | [9] 12.4% | [10] 46.9% | [11] 33.7% | [12] 21% | [14] 13.7% | [15] 15.4% | [16] 28.8%
active: [1] 1.78% | [17] -5.76% | [5] -39.9% | [13] 7.96%

N#Cc1c(C#N)c(SSc2c(C#N)c(C#N)c(N)n2-c2ccccc2)n(-c2ccccc2)c1N
inactive: [1] 125% | [3] 91.8% | [17] 76.8% | [4] 115% | [5] 94.5% | [6] 127% | [7] 99.6% | [8] 101% | [9] 96.5% | [10] 109% | [11] 114% | [12] 98.7% | [13] 104% | [14] 104% | [15] 96.3% | [16] 106%

COc1ccc(OC)c2c1C(=O)CC2C (centres undefined)
inactive: [1] 106% | [2] 105% | [3] 112% | [5] 100% | [6] 101% | [7] 98.2% | [8] 108% | [9] 98.8% | [10] 120% | [11] 102% | [12] 105% | [13] 99.6% | [14] 111% | [15] 113% | [16] 103%

O=C(CCCCCCC(=O)Nc1cccnc1)NO
inactive: [3] 60.8% | [17] 16.1% | [5] 31% | [6] 25.1% | [7] 34.6% | [10] 69.5% | [11] 19.8% | [12] 35.6% | [13] 35.3% | [15] 40%
active: [1] -14.9% | [8] 2.65% | [9] -28.7% | [14] 9.09% | [16] 6.19%

C/C(=N\Nc1nc2ccccc2s1)c1ccncn1
active: [1] -26.4% | [17] -12.3% | [5] -22.2% | [9] -0.411% | [13] 4.99% | [14] 5.21%
inactive: [3] 38.9% | [4] 37.7% | [6] 21.2% | [7] 73.5% | [8] 22.9% | [10] 46.3% | [11] 46.2% | [12] 31.2% | [15] 46.3% | [16] 39.1%

Cc1cccc2c1O/C(=C\c1ccc([N+](=O)[O-])o1)C2=O
active: [2] -7.67% | [3] -20.8% | [17] -82.4% | [5] -34.7% | [6] -85.7% | [7] -23.2% | [9] -26% | [10] -68.5% | [11] -53.2% | [12] -68% | [13] -39.7% | [14] -53.2% | [15] -67.4% | [16] -34.2%
inactive: [4] 45.1% | [8] 10.5%

Cc1cccc2c(NCCN(C)C)c3cccc(C(=O)NCCN(C)C)c3nc12
active: [1] -34.6% | [17] -44% | [5] -61% | [8] -3.11% | [11] 8.12% | [12] 4.11% | [13] 2.67% | [14] 8.86% | [15] -22.8% | [16] -27.6%
inactive: [3] 26.1% | [4] 19.7% | [6] 13.9% | [7] 10.2% | [9] 29.3%

Fc1ccc(-c2nnc(-c3c(-c4ccc(F)cc4)nc4ccccn34)o2)cc1
inactive: [2] 36.7% | [3] 99.9% | [17] 88.8% | [4] 85.3% | [5] 114% | [6] 90.3% | [7] 92.4% | [8] 67.7% | [9] 62.3% | [10] 60.2% | [11] 85.1% | [12] 91.1% | [13] 59.8% | [14] 45.4% | [15] 94.1% | [16] 79.9%

O=C(/C=C/c1cc2ccccc2[nH]c1=O)c1ccc2c(c1)OCO2
inactive: [2] 96.1% | [3] 104% | [17] 88% | [4] 102% | [5] 92.5% | [6] 102% | [7] 93.8% | [8] 105% | [9] 72.2% | [11] 95.7% | [12] 99.6% | [13] 80.6% | [14] 81.6% | [15] 105% | [16] 92.3%

Cc1ccc(NC(=O)CSc2nc3ccccc3c(=O)n2CCc2ccccc2)c(C(=O)O)c1
inactive: [2] 100% | [3] 111% | [17] 103% | [4] 93.6% | [5] 94.1% | [6] 115% | [7] 106% | [8] 118% | [9] 96.2% | [10] 96.8% | [12] 109% | [13] 93.8% | [14] 92.7% | [15] 113% | [16] 110%

Cc1cc(N(CCCNc2ccnc3cc(Cl)ccc23)Cc2ccc3c(c2)OCO3)nc(N2CCOCC2)n1
inactive: [2] 31.7% | [3] 77.4% | [17] 23.1% | [4] 90.5% | [5] 10.9% | [7] 34.3% | [8] 46.9% | [10] 12.3% | [12] 11.7% | [13] 31.9% | [15] 25.7% | [16] 40.6%
active: [6] -6.27% | [9] 0.442% | [14] 3.52%

CSCCCNC(=O)c1ccc2c(c1)/C(=C/c1[nH]c(C)cc1C)C(=O)N2
inactive: [2] 32.6% | [3] 35.9% | [17] 27.6% | [4] 20.5% | [6] 45% | [8] 42.9% | [9] 44.5% | [11] 13.4% | [12] 28.9% | [15] 30.3% | [16] 17.1%
active: [5] -12.5% | [7] -13.5% | [10] 9.33% | [14] 3.75%

COc1ccc(CN2CCC(N3CCCC3=O)c3cc(Cl)ccc32)cc1 (centres undefined)
inactive: [2] 104% | [3] 93.3% | [17] 95.3% | [4] 105% | [5] 104% | [6] 120% | [7] 99.3% | [8] 90.2% | [9] 89.5% | [10] 67.6% | [11] 119% | [12] 102% | [13] 100% | [14] 96.8% | [15] 105% | [16] 103%

COc1ccc(-n2c(SCc3cc(OC)c(OC)c(OC)c3)nc3ccc(C)cc3c2=O)cc1
active: [11] -4.51%
inactive: [2] 84.2% | [3] 80.6% | [17] 67.2% | [4] 73.8% | [5] 62% | [6] 59.9% | [7] 77.7% | [8] 45.8% | [9] 67.8% | [12] 49.3% | [13] 24.8% | [14] 35% | [15] 75.7% | [16] 35.4%

Clc1nc(Cl)c2c(ncn2C/C=C\Cn2cnc3c(Cl)nc(Cl)nc32)n1
active: [2] -83% | [3] -76.7% | [17] -69% | [5] -83.7% | [6] -98.9% | [7] -53% | [9] -47% | [11] -44.9% | [12] -92.2% | [13] -1.6% | [14] -15.4% | [16] -94.5%
inactive: [4] 34.5% | [8] 11%

O=[N+]([O-])c1ccc(N/N=C/c2cccc3ccccc23)nc1
inactive: [2] 104% | [3] 96.7% | [17] 90.4% | [4] 105% | [5] 89.8% | [6] 122% | [7] 108% | [8] 107% | [9] 75.4% | [10] 106% | [11] 118% | [12] 117% | [13] 75.6% | [14] 95.8% | [15] 101% | [16] 99.1%

CC(C)=CCc1ccc(O)c(=O)cc1C(C)C
inactive: [2] 12.4% | [3] 52.4% | [17] 31.2% | [4] 18.5% | [6] 43.4% | [7] 72.7% | [9] 20.4% | [11] 30.7% | [12] 34.1% | [13] 21.5% | [14] 17.3% | [16] 26.4%
active: [5] 1.88% | [8] 1.61% | [10] -2.13% | [15] 7.5%

COc1cc(C(=O)/C=C/c2cc(-c3cc(OC)c(OC)c(OC)c3)n[nH]2)cc(OC)c1OC
active: [2] 8.1% | [5] -20% | [6] 7.64% | [9] -26.1% | [10] -79% | [11] -51.8% | [12] -71.8% | [13] 3.65% | [14] -93.6% | [16] -77.7%
inactive: [3] 44.9% | [17] 34.2% | [4] 47.3% | [7] 62.4% | [8] 34.6%

COc1cc2c(cc1OCCCN1CCN(c3ncnc4ccccc34)CC1)N=CC1CCCN1C2=O (centres undefined)
active: [2] -54.7% | [17] 4.86% | [5] -28.9% | [6] -35.2% | [7] -57.6% | [11] -67.8% | [12] -24% | [13] -17.4% | [16] -24.8%
inactive: [3] 17.7% | [4] 19.8% | [8] 15.9% | [9] 25% | [14] 11.7%
